In the library only some 6% were active in any assay of this set; here they are far more common.
VDR inhibitor: Inhibitors of the vitamin D receptor (VDR): qHTS. Vitamin D3 receptor (Homo sapiens), P11473. VDR-SRC2-3 peptide fluorescence polarization, 2 h. Potency, µM, hits mostly inhibitors. 400,000 compounds, 0.93% hits
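The screen uses fluorescence polarization to detect compounds that interfere with recruitment of the SRC2-3 coactivator peptide to VDR; plates are read after 2 h at room temperature.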
Tau fluor cs: Counterscreen qHTS for Inhibitors of Tau Fibril Formation, Fluorescence Polarization. tau K18 P301L Alexa594 fluorescence, heparin fibrillization. Potency, µM (titrated, usually from 57.7 µM). AID 1463, 2008. 280,000 compounds, 0.93% hits; note: nearly all actives have a fitted effect of over 55% in size
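Human tau K18 P301L (15 uM unlabeled, 0.24 uM Alexa 594-labeled) in 100 mM sodium acetate pH 7 with 20 uM heparin, 6 hr at 37 C. ThT 30 uM added, 1 hr ambient; Alexa 594 FP and total fluorescence read at 555/632 nm.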
PLK1 PBD inh: qHTS for Inhibitors of PLK1-PDB (polo-like kinase 1 - polo-box domain): Primary Screen | AID 720504, 2013 | Plk1 PBD binding of FITC phosphopeptide, fluorescence polarization | 360,000 compounds, 2.8% hits | Potency, µM, hits mostly inhibitors; note: series mostly up to about 57 µM; nearly all actives have a fitted effect of over 65% in size
Target sequence (P53350 whole entry, looked up, the tested form may be a part): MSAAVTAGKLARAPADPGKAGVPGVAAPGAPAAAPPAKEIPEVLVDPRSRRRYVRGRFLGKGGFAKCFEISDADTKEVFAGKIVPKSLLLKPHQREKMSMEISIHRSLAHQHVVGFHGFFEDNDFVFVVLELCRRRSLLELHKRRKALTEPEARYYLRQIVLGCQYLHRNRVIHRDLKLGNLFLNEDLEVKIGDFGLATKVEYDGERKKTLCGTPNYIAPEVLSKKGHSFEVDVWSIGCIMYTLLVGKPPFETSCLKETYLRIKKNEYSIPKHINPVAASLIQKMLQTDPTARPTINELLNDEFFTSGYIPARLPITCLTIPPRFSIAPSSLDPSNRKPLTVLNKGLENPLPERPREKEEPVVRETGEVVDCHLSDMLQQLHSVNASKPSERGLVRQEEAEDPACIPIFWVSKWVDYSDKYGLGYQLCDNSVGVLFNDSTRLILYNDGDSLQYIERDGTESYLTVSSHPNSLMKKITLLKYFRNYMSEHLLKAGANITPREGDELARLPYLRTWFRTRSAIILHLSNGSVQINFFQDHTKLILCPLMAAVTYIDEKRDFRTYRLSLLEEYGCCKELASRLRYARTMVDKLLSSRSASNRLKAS
Tau ThT inhib: qHTS for Inhibitors of Tau Fibril Formation, Thioflavin T Binding | Microtubule-associated protein tau (Homo sapiens), P10636 | recombinant tau K18 P301L (four-repeat tau fragment), heparin-induced fibrillization, ThT fluorescence | Potency, µM (top dose mostly 57.4 µM), hits mostly inhibitors | 270,000 compounds, 2.1% hits; note: nearly all actives have a fitted effect of over 55% in size
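In this qHTS, human K18 P301L tau is incubated with compound and heparin for 6 hr at 37 C, and Thioflavin T fluorescence then reports fibril load.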
Tau FP inhib: qHTS for Inhibitors of Tau Fibril Formation, Fluorescence Polarization. K18 P301L tau heparin fibrillization, Alexa594 FP, 6 h. Potency, µM (top dose mostly 57.7 µM), usual class: inhibitors. 280,000 compounds, 0.39% hits. Microtubule-associated protein tau (Homo sapiens), P10636; note: nearly all actives have a fitted effect of over 55% in size
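Recombinant K18 P301L […], labeled with Alexa 594 at 0.24 uM over 15 uM unlabeled; heparin inducer 20 uM final; 37 C, 6 hr; FP endpoint.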
Sfp inh: qHTS Assay for Inhibitors of Bacillus subtilis Sfp phosphopantetheinyl transferase (PPTase) | 4'-phosphopantetheinyl transferase ffp (Bacillus subtilis), Q9F4F7 | Biochemical Sfp PPTase activity, qHTS | Potency, µM, usual class: inhibitors | 310,000 compounds, 3.5% hits | AID 1490, 2009;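 note: the enzyme is Sfp with the accession as filed and its product quenches rhodamine fluorescence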
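After 15 min at room temperature with compound, 15 nM Sfp received 5 uM rhodamine-CoA plus 12.5 uM BHQ-2-ybbR (50 mM Hepes pH 7.6, 10 mM MgCl2). Rate came from the fluorescence difference over 30 min, ex 525/em 598 nm.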
A number is an active result; n = inactive; u = inconclusive; x = not tested or not shown; [ ] = remark or other dose. Calls come from the whole dose curve; as a rule, active = well fitted curve in the direction sought with a large enough effect; inconclusive = small, poorly fitted or top-dose-only effect, or another doubt; inactive = no such curve, though single readings can be large; an effect the other way counts as inactive or inconclusive.

SMILES | VDR inhibitor | Tau fluor cs | PLK1 PBD inh | Tau ThT inhib | Tau FP inhib | Sfp inh
NNc1ccccc1C(F)(F)F | n | n | n | n | n | n
CSc1ccc(C(=O)/C=C/c2ccc(N)cc2)cc1 | n | u | n | 15.8µM | n | n
Cc1cc(C)cc(OC(C)C(=O)Nc2ccccc2C(=O)NCc2cccnc2)c1 (stereo not given) | n | x | n | x | x | 35µM
CC(=C/C(=O)O)/C=C/c1ccco1 | n | n | n | 14µM | u | u
CCC1Sc2ccc(S(=O)(=O)CCC(=O)Nc3cccc(Br)c3)cc2NC1=O (stereo not given) | n | x | 11.9µM | x | x | n
COc1ccc(-c2csc(-c3[nH]cnc3N)n2)cc1 | n | 15.8µM[quencher] | n | 11.2µM | n | n
O=C(N=Nc1c(O)[nH]c2ccccc12)c1cc(-c2ccc(F)cc2)n[nH]1 | n | n | n | 2.2µM | n | n
Cc1cc(C(=O)NN)c(C)o1 | n | n | n | u | n | n
CN1CCN(S(=O)(=O)c2ccc(NC(=O)Nc3cccc(Cl)c3)cc2)CC1 | n | u | n | u | 18µM | n
CCCCn1c(N)c(N(CC(C)C)C(=O)c2ccc(S(=O)(=O)N3CCC(C)CC3)cc2)c(=O)[nH]c1=O | n | x | n | x | x | x
Cc1ccc(-n2c(=O)c3sccc3n(CC(=O)NCc3ccco3)c2=O)cc1 | n | n | n | n | n | n
CC(=O)C1=C(O)CC(C)(C)CC1=NCCc1nc2ccccc2[nH]1 | n | n | n | n | u | n
CCn1c(SCC(=O)NC2CC2)nc2ccccc21 | x | x | n | x | x | x
Cc1cccc(C(=O)NNC(=O)/C=C/C(=O)O)c1 | n | n | n | u | u | n
Cc1cc(C)cc(NC(=O)C(=O)NCC(c2cccnc2)N2CCc3ccccc3C2)c1 (stereo not given) | n | n | x | n | n | x
OC(COCC(F)(F)C(F)(F)C(F)(F)C(F)F)Cn1c2ccc(Cl)cc2c2cc(Cl)ccc21 (stereo not given) | n | u | n | n | 10µM | n
C#CCOC(=O)NC(/C=C/CCCC)c1ccccc1 (stereo not given) | x | n | x | n | n | n
COc1cc(OC)c(Cl)cc1N | n | n | 6.7µM | n | n | n
OCCn1nc2c3ccccc3nc-2n(-c2ccccc2)c1=S | n | n | u | u | n | 50.1µM
COC(=O)C1=C(C)N(Cc2ccco2)C(=O)C1 | n | n | u | u | u | u
COc1ccc(C(=O)N2CCC3(CCN(Cc4ccncc4)CC3)CC2)cc1 | n | x | x | x | x | n
Cc1ccccc1Oc1nc2c(C)cccn2c(=O)c1/C=C(\C#N)C(=O)Nc1c(C)n(C)n(-c2ccccc2)c1=O | 50µM | n | n | u | n | u
Cc1ccc2c(c1)C(=O)C(=O)N2CCOc1ccccc1 | 79µM | n | n | u | n | n
O=C(Cc1ccc(Cl)cc1)NNC(=O)C(=O)NC1CCCCC1 | n | x | n | x | x | x
O=C(c1ccc(Cl)cc1)c1ccc(CN2C(=O)c3ccccc3C2=O)o1 | n | n | n | n | n | n
SMILES | VDR inhibitor | Tau fluor cs | PLK1 PBD inh | Tau ThT inhib | Tau FP inhib | Sfp inh
COc1ccc(N2CC(NC(=O)CCCc3ccccc3)CC2=O)cc1 (stereo not given) | n | n | x | n | n | x
CN(C)C(=O)CSc1nnc([C@H](Cc2ccccc2)NC(=O)OC(C)(C)C)o1 | n | n | 27µM | n | n | n
Cc1ccc2nc(-c3ccc(NS(=O)(=O)c4ccccc4)cc3)sc2c1 | n | n | n | n | n | n
CC(=O)c1ccc2c(c1)N(Cc1ccccc1Cl)C(=O)C(C)S2 (stereo not given) | x | x | n | x | x | x
Cc1ccc(-n2c(=S)[nH]c3sc4c(c3c2=O)CCc2ccccc2-4)cc1 | n | n | 30µM | u | n | n
CC1=CC2=NC(=O)CC(C)(C(=O)N(CC(=O)NC3CCCC3)c3cc(C)cc(C)c3)N2C=C1 (stereo not given) | u | n | 26.7µM | n | n | n
COc1ccc(C2CC(c3ccccc3)=NN2C(=O)c2cccs2)cc1 (stereo not given) | n | 7.9µM[quencher] | n | n | u | n
CCCn1nnc(NC(=S)NC(=O)c2cccs2)n1 | n | n | n | n | n | 40µM
N#CC(C#N)=c1ccc2c(c1)NC1(CCCCC1)N=2 | u | u | n | 14µM | 25µM | n
CCCCCCCCCCCCCCCCCCNc1ccn(C2OC(COP(=O)(O)OCC3OC(n4cc(F)c(=O)[nH]c4=O)CC3O)C(O)C2O)c(=O)n1 (stereo not given) | u | x | 27µM | x | x | x
Fc1ccccc1N1CCN(c2c3c(nc4nncn24)CCC3)CC1 | n | n | x | u | n | x
CC(C)(C)c1ccc(C(=O)NCC(=O)OCC(=O)N2CCCC2)cc1 | n | x | n | x | x | x
Cc1ccc(CNC(=O)C23CN(Cc4ccccc4)CC2C(c2ccc([N+](=O)[O-])cc2)=NO3)cc1 (stereo not given) | n | n | n | n | n | 40µM
COc1ccccc1C(=O)NNC(=O)C1CCCO1 (stereo not given) | n | x | n | x | x | n
Cc1cccc(NC(=O)c2sc3nc(-c4ccccc4)cn3c2C)c1C | n | n | x | u | n | x
COc1ccc(-c2csc(Nc3ccc(S(N)(=O)=O)cc3)n2)cc1OC | n | u | 8.44µM | u | n | n
CN1C=CC=C/C1=C1\SC(=S)N(c2ccccc2)C1=O | u | n | n | u | n | 25µM
CCN(C(=O)c1cccn(Cc2ccccc2C)c1=O)c1ccccc1 | n | n | x | n | n | x
COc1cc(-c2nn3c(C4CCCCC4)nnc3s2)cc(OC)c1OC | n | n | u | n | n | u
O=C(CCN1C(=O)C2C3C=CC(C3)C2C1=O)N1CCCCC1 (stereo not given) | n | n | n | n | n | n

Source: PubChem (National Center for Advancing Translational Sciences (NCATS))
